What all share (settings): mRNA level, 48 h; actives raise or lower the signal
Read-out in experiment [1]: Interleukin 6 (IL6), IL6 (gene 3569)
The experiment is described as follows: LTEA_HepaRG_IL6: Life Technologies and Expression Analysis (LTEA) Assay for Interleukin 6 (IL6) using HepaRG (AID 2283509). The method in brief: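 Differentiated human HepaRG cells, plated 48 h then switched to serum-free induction medium, were exposed in duplicate for 48 h to eight half-log concentrations up to 100 uM in 0.5% DMSO. IL6 mRNA measured by qRT-PCR, normalized to ACTB/GAPDH/POLR2A.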

Read-out in experiment [2]: Interleukin 6 Receptor (IL6R), IL6R (gene 3570)
Kind of experiment: LTEA_HepaRG_IL6R: Life Technologies and Expression Analysis (LTEA) Assay for Interleukin 6 Receptor (IL6R) using HepaRG (AID 2283510).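 For AC50: TaqMan qRT-PCR signal normalized to ACTB GAPDH and POLR2A housekeeping genes.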 The method, boiled down: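 Readout is IL6R transcript level by TaqMan qRT-PCR, normalized to three housekeeping genes and fitted bidirectionally against 0.5% DMSO controls. Human HepaRG cells received chemicals for 48 h in serum-free induction medium, highest concentration 100 uM.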

Read-out in experiment [3]: Potassium channel subfamily K member 1 (KCNK1), KCNK1 (gene 3775)
The experiment is described as follows: LTEA_HepaRG_KCNK1: Life Technologies and Expression Analysis (LTEA) Assay for Potassium channel subfamily K member 1 (KCNK1) using HepaRG (AID 2283511). The method in brief: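 Differentiated human HepaRG cells in serum-free induction medium were exposed in duplicate for 48 h to 8 half-log concentrations up to 100 uM in 0.5% DMSO. KCNK1 mRNA was measured by TaqMan qRT-PCR, normalized to ACTB, GAPDH and POLR2A, and fitted bidirectionally versus DMSO.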

Read-out in experiment [4]: Keratin 19 (KRT19), KRT19 (gene 3880)
Kind of experiment: LTEA_HepaRG_KRT19: Life Technologies and Expression Analysis (LTEA) Assay for Keratin 19 (KRT19) using HepaRG (AID 2283512). The method in brief:
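Gene-expression endpoint in the human liver line HepaRG after 48 h exposure to up to 100 uM test chemical with 0.5% DMSO vehicle; KRT19 mRNA by qRT-PCR, analyzed bidirectionally versus DMSO.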

Read-out in experiment [5]: JUN Transcription Factor, JUN (gene 3725)
Kind of experiment: LTEA_HepaRG_JUN: Life Technologies and Expression Analysis (LTEA) Assay for JUN Transcription Factor using HepaRG (AID 2283513). The method, boiled down:
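Cells plated 48 h, medium switched to serum-free induction medium, then dosed 48 h (100 uM top, half-log dilutions, 0.5% DMSO). RNA isolated; JUN measured by qRT-PCR against three housekeeping genes; gain or loss fitted relative to DMSO.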

Read-out in experiment [6]: Lipase C (LIPC), LIPC (gene 3990)
Kind of experiment: LTEA_HepaRG_LIPC: Life Technologies and Expression Analysis (LTEA) Assay for Lipase C (LIPC) using HepaRG (AID 2283514). The method, boiled down: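 Differentiated human HepaRG cells in serum-free induction medium were exposed in duplicate for 48 h to eight concentrations (top 100 uM, half-log steps, 0.5% DMSO). LIPC mRNA was quantified by TaqMan qRT-PCR, normalized to ACTB, GAPDH and POLR2A, with bidirectional fitting versus DMSO.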

Read-out in experiment [7]: Lipoprotein lipase (LPL), LPL (gene 4023)
The experiment is described as follows: LTEA_HepaRG_LPL: Life Technologies and Expression Analysis (LTEA) Assay for Lipoprotein lipase (LPL) using HepaRG (AID 2283515). The method, boiled down:
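Differentiated human HepaRG cells in serum-free induction medium were exposed in duplicate for 48 h to eight half-log concentrations (top 100 uM) in 0.5% DMSO. LPL mRNA was quantified by TaqMan qRT-PCR, normalized to ACTB, GAPDH and POLR2A.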

Read-out in experiment [8]: MicroRNA 122 (MIR122), gene 406906
The experiment is described as follows: LTEA_HepaRG_MIR122: Life Technologies and Expression Analysis (LTEA) Assay for MicroRNA 122 (MIR122) using HepaRG (AID 2283516). Note: the transcript read is the microRNA miR-122. The method, boiled down:
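HepaRG plated 48 h, switched to serum-free induction medium, then treated in duplicate for 48 h (100 uM top, half-log steps, 0.5% DMSO vehicle). RNA isolated, qRT-PCR performed, concentration-response fitted both directions relative to DMSO.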

Read-out in experiment [9]: matrix metalloproteinase-10 (MMP10), MMP10 (gene 4319)
The experiment is described as follows: LTEA_HepaRG_MMP10: Life Technologies and Expression Analysis (LTEA) Assay for matrix metalloproteinase-10 (MMP10) using HepaRG (AID 2283517). The method, boiled down: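 HepaRG, collagen I, ~100,000 cells/well; serum-free induction medium; 48 h exposure, duplicate, 8-pt half-log to 100 uM, 0.5% DMSO. Readout: TaqMan qRT-PCR, normalized to ACTB/GAPDH/POLR2A; bidirectional fit vs DMSO.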

Read-out in experiment [10]: MYC, MYC (gene 4609)
Kind of experiment: LTEA_HepaRG_MYC: Life Technologies and Expression Analysis (LTEA) Assay for MYC using HepaRG (AID 2283518). The method in brief: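 Cells are thawed, plated and cultured 48 h, then treated for 48 h with test chemicals (eight half-log concentrations from 100 uM, 0.5% DMSO vehicle). RNA is isolated and MYC expression quantified by qRT-PCR against three housekeeping genes.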

Read-out in experiment [11]: matrix metalloproteinase-3 (MMP3), MMP3 (gene 4314)
Kind of experiment: LTEA_HepaRG_MMP3: Life Technologies and Expression Analysis (LTEA) Assay for matrix metalloproteinase-3 (MMP3) using HepaRG (AID 2283519). The method in brief:
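Differentiated human HepaRG cells, plated 48 h on collagen I, were exposed in duplicate for 48 h in serum-free induction medium to eight half-log concentrations up to 100 uM in 0.5% DMSO. MMP3 mRNA was quantified by TaqMan qRT-PCR, normalised to ACTB, GAPDH and POLR2A.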

Read-out in experiment [12]: Paternally Expressed 10 (PEG10), PEG10 (gene 23089)
Kind of experiment: LTEA_HepaRG_PEG10: Life Technologies and Expression Analysis (LTEA) Assay for Paternally Expressed 10 (PEG10) using HepaRG (AID 2283520). The method in brief: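 HepaRG, 48 h post-plating → serum-free induction medium → 48 h chemical exposure (duplicate, 8-pt, max 100 uM, half-log, 0.5% DMSO) → lysis in RLT → TaqMan qRT-PCR for PEG10, ACTB/GAPDH/POLR2A normalisation.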

Read-out in experiment [13]: Nuclear factor NF-kappa-B p105 subunit (Homo sapiens) (UniProt P19838)
Kind of experiment: LTEA_HepaRG_NFKB1: Life Technologies and Expression Analysis (LTEA) Assay for Nuclear Factor Kappa B Subunit 1 (NFKB1) using HepaRG (AID 2283521).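 Note: TaqMan qRT-PCR transcript normalised to ACTB GAPDH and POLR2A housekeeping genes.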 The method, boiled down: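 Human HepaRG cells receive eight half-log concentrations, highest 100 uM, for 48 h. NFKB1 expression is then quantified by qRT-PCR and analysed for up- or down-regulation relative to 0.5% DMSO vehicle.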

Read-out in experiment [14]: Protein phosphatase 2A (PPP2R4), PTPA (gene 5524)
Kind of experiment: LTEA_HepaRG_PPP2R4: Life Technologies and Expression Analysis (LTEA) Assay for Protein phosphatase 2A (PPP2R4) using HepaRG (AID 2283522). The method in brief:
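Readout is PPP2R4 transcript level by microfluidic qRT-PCR after 48 h chemical treatment of human HepaRG liver cells. Concentrations spanned 100 uM downward in half-log steps; gain or loss of signal was fitted relative to DMSO.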

Read-out in experiment [15]: Phosphatase and tensin (PTEN), PTEN (gene 5728)
Kind of experiment: LTEA_HepaRG_PTEN: Life Technologies and Expression Analysis (LTEA) Assay for Phosphatase and tensin (PTEN) using HepaRG (AID 2283523). The method in brief: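 Differentiated human HepaRG cells, plated 48 h then switched to serum-free induction medium, were exposed in duplicate for 48 h to eight half-log concentrations up to 100 uM in 0.5% DMSO. PTEN mRNA measured by TaqMan qRT-PCR, normalized to ACTB/GAPDH/POLR2A, bidirectional fit versus DMSO.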

Read-out in experiment [16]: Pyruvate Dehydrogenase Kinase 4 (PDK4), PDK4 (gene 5166)
Kind of experiment: LTEA_HepaRG_PDK4: Life Technologies and Expression Analysis (LTEA) Assay for Pyruvate Dehydrogenase Kinase 4 (PDK4) using HepaRG (AID 2283525). The method in brief:
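Differentiated human HepaRG cells, pre-cultured 48 h, were exposed in duplicate for 48 h in serum-free induction medium to eight half-log concentrations up to 100 uM in 0.5% DMSO. PDK4 mRNA was quantified by qRT-PCR, normalized to ACTB, GAPDH and POLR2A, bidirectional fitting versus DMSO.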

Read-out in experiment [17]: NAD(P)H dehydrogenase [quinone] 1 (NQO1), NQO1 (gene 1728)
The experiment is described as follows: LTEA_HepaRG_NQO1: Life Technologies and Expression Analysis (LTEA) Assay for NAD(P)H dehydrogenase [quinone] 1 (NQO1) using HepaRG (AID 2283526). The method, boiled down: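 HepaRG, 48 h post-plating → serum-free induction medium → test chemical 48 h (duplicate, 100 uM top, half-log x8, 0.5% DMSO) → RNA isolation → qRT-PCR, ACTB/GAPDH/POLR2A normalization; bidirectional curve fit vs DMSO baseline.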

Read-out in experiment [18]: Nuclear factor erythroid 2-related factor 2 (Homo sapiens) (UniProt Q16236)
The experiment is described as follows: LTEA_HepaRG_NFE2L2: Life Technologies and Expression Analysis (LTEA) Assay for Nuclear factor erythroid 2-related factor 2 (NFE2L2) Transcription Factor using HepaRG (AID 2283527).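 For outcome: TaqMan qRT-PCR transcript level normalised to ACTB GAPDH and POLR2A housekeeping genes.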 The method, boiled down:
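Differentiated human HepaRG cells in serum-free induction medium were exposed for 48 h to eight concentrations (top 100 uM, half-log dilutions, 0.5% DMSO), in duplicate. NFE2L2 mRNA was quantified by TaqMan qRT-PCR, normalized to ACTB, GAPDH and POLR2A, with bidirectional fitting versus DMSO.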

Read-out in experiment [19]: succinate dehydrogenase complex iron sulfur subunit B (SDHB), SDHB (gene 6390)
The experiment is described as follows: LTEA_HepaRG_SDHB: Life Technologies and Expression Analysis (LTEA) Assay for succinate dehydrogenase complex iron sulfur subunit B (SDHB) using HepaRG (AID 2283528). The method in brief: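 A human HepaRG culture in serum-free induction medium received test chemicals for 48 h over an eight-point range capped at 100 uM. SDHB expression change was quantified by qRT-PCR.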

Calls of active or inactive are those of the source. Rule for the calls: active = hit-call score of the fitted dose curve at least 0.9, where 1 is the maximum; inactive = score below 0.9.

The term AC50 denotes the concentration at which the activity in the assay is half-maximal.

Nuclear factor erythroid 2-related factor 2 (Homo sapiens), sequence (Q16236 whole entry, looked up): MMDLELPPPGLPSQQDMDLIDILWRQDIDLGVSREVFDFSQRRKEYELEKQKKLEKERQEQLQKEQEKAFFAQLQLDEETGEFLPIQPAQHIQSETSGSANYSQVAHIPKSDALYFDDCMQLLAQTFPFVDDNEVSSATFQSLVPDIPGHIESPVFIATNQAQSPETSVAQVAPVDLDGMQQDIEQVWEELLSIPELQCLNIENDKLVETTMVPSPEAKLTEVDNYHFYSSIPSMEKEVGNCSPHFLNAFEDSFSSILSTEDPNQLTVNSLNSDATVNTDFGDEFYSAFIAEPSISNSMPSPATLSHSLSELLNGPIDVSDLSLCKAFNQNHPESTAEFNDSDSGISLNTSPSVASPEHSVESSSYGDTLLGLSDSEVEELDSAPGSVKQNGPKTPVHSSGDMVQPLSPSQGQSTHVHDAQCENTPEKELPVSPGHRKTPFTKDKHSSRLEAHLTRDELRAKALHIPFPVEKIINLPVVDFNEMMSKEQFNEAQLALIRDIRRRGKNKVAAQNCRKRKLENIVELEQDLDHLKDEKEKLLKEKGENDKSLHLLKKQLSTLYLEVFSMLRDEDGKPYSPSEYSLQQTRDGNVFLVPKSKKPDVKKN
Nuclear factor NF-kappa-B p105 subunit (Homo sapiens), sequence (P19838 whole entry, looked up): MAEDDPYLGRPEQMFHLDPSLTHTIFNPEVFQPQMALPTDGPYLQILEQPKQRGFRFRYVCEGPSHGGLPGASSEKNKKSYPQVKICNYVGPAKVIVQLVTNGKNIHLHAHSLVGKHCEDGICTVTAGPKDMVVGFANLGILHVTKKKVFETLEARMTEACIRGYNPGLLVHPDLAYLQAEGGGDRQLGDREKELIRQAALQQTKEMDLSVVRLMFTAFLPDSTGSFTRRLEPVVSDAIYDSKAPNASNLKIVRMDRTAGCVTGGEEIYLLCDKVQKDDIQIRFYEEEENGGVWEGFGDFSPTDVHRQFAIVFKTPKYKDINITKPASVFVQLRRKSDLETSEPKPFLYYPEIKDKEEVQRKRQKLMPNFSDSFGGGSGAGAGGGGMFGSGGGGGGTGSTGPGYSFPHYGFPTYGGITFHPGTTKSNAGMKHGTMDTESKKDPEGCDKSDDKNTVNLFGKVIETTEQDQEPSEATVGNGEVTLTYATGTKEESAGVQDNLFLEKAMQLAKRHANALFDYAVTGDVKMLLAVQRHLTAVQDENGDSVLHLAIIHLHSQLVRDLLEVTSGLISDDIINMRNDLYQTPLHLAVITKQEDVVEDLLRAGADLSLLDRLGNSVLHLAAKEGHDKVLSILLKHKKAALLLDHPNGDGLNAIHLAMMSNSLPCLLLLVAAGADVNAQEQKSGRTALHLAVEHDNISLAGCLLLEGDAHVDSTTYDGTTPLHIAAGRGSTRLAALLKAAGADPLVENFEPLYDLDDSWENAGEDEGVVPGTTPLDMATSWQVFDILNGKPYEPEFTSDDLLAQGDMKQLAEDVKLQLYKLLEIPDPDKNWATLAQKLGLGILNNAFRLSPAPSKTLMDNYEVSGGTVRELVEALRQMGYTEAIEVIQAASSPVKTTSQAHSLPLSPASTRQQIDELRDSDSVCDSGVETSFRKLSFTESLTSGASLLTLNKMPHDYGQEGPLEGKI

As to `CCc1ccc(CCOc2ccc(CC3SC(=O)NC3=O)cc2)nc1` (stereo not given), the AC50 in [1] is 88.8 µM (active); in experiment [2], 63.5 µM (active); in experiment [4], 31.3 µM (active); in experiment [6], 82 µM (active); in experiment [7], 9.92 µM (active); in experiment [8], 72.7 µM (active). Also, the AC50 was 86.3 µM (active) in experiment [9]; 80.8 µM (active) in experiment [10]; 14.2 µM (active) in experiment [12]; 50 µM (active) in experiment [14]; 11.6 µM (active) in [16]; 50 µM (active) in [18]. In addition, the result in experiment [3], in [5], in [11], in experiment [13], in [15] and in experiment [17] was inactive. For the same molecule, the call in experiment [19] was inactive.
Consider `CC(C)(C)c1cc(C(C)(C)C)c(O)c(C(C)(C)C)c1`, for which the call in [1], in experiment [2], in experiment [3], in experiment [4], in experiment [6] and in [7] was inactive. The result in experiment [8], in experiment [9], in [10], in experiment [11], in experiment [12] and in [14] was inactive. The outcome in [15], in [17], in [18] and in experiment [19] was inactive. The AC50 in experiment [16] was 23.5 µM (active).
Take `C#C[C@]1(O)CC[C@H]2[C@@H]3CCC4=CC(=O)CC[C@@H]4[C@H]3CC[C@@]21C`: the call in [1], in [2], in [3], in [4], in [5] and in experiment [6] was inactive. In addition, the molecule was called inactive in experiment [7], in experiment [8], in experiment [9], in experiment [10], in [13] and in [14]. In addition, the call in [15], in [16], in experiment [17], in experiment [18] and in experiment [19] was inactive. The results for the AC50 in [11] and in [12] were 7.81 µM (active) and 0.321 µM (active), respectively.
